Screens: PubChem BioAssay, National Center for Advancing Translational Sciences (NCATS)
NPSR antagonist – qHTS Assay for Antagonists of the Neuropeptide S Receptor: cAMP Signal Transduction; Potency, µM (doses to about 38.3 µM), without a hit: at the highest dose activity change, negative = inhibition, most hits filed as inhibitors; CHO-NPSR cells, cAMP TR-FRET, antagonist mode; 220,000 tested, 1% active; AID 1461, 2008; also: % is scaled to controls: 0 for no effect and ±100 for the full control effect; nearly all actives have a fitted effect of over 50% in size
Target sequence (Q6W5P4 whole entry, looked up): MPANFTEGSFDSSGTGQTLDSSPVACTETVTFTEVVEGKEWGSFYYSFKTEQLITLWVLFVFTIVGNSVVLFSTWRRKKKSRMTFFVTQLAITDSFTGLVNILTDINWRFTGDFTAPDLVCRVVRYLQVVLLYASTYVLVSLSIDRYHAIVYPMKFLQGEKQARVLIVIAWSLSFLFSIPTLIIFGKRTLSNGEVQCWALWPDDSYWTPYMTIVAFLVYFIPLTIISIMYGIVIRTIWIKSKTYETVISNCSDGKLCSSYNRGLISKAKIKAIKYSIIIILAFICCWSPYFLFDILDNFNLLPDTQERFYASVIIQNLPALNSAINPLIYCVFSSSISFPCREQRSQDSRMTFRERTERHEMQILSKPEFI
HTT cytoprotect – qHTS Multiplex Assay to Identify Dual Action Probes in a Cell Model of Huntington: Cytoprotection (ATP). PC12 HTT-Q103 induced, cytoprotection, ATP luminescence, 40 h. Potency, µM (top dose mostly 56.4 µM), without a hit: cytoprotection (ATP increase), usual class: activators. 230,000 tested, 0.14% active. AID 1471, 2008; also: % of control where 0% means no effect; nearly all actives have a fitted effect of over 45% in size
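Huntington model: PC12 line, ecdysone-inducible HTTQ103 exon1–GFP, tebufenozide 100 nM. Test articles in a dose series. Endpoint luminescence from cellular ATP.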
Lamin A splicing – qHTS Assay for Modulators of Lamin A Splicing | 200,000 tested, 0.01% active | HeLa LMNA splicing GFP/RFP minigene ratio, 48 h | AID 1487, 2009 | Potency, µM (titrated, usually from 46.1 µM), without a hit: at the top dose ratio change, negative = inhibition, actives largely listed as inhibitors; active = well fitted inhibition curve with a large enough effect in the signal ratio, with a control signal flat, not every such curve was filed as active; inconclusive = small, poorly fitted or top-dose-only effect, or effect the other way, or a change in a side signal; the % refers to the signal ratio; also: % is scaled to controls: 0 for no effect and ±100 for the full control effect
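Read-out is the ratio of GFP to DsRed2 object intensity, acquired by 488 nm laser-scanning cytometry on HeLa lamin A-EGFP minigene reporter cells. Compound incubation 48 hrs at 37 °C in Opti-MEM with 2% FBS; DMSO 0.5% final.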
Epigenetic derep – Quantitative High-Throughput Screen for Regulators of Epigenetic Control | murine LDR cells, GFP reporter derepression, 30 h | Potency, µM (series often up to 53.9 µM), for inactives: at the highest dose GFP activation, usual class: activators | 280,000 tested, 0.2% active | AID 1865, 2009; also: % of control where 0% means no effect; nearly all actives have a fitted effect of over 60% in size
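Readout is the number of GFP-expressing murine LDR cells, counted by cytometry following washing. Cells were treated with compound for 30 h at 37 C; the stably integrated CMV-GFP locus is normally silent.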
HttQ103 aggreg – qHTS Multiplex Assay to Identify Dual Action Probes in a Cell Model of Huntington: Aggregate Formation (GFP); PC12 HttQ103-GFP aggregates, Acumen cytometry, 40 h; Potency, µM (doses to about 46.1 µM), without a hit: at the highest dose activity change, negative = inhibition, actives largely listed as inhibitors; 220,000 tested, 1.1% active; also: % is scaled to controls: 0 for no effect and ±100 for the full control effect; nearly all actives have a fitted effect of over 60% in size
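Steps: seed 1500 PC12 HTTQ103-GFP cells/well; add tebufenozide, 100 nM final; add compound titration; add ATPLite reagent; quantify GFP aggregates by laser scanning cytometry.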
* = called active by the depositor; ? = inconclusive; . = not tested or not shown; ! = repeats disagree; [ ] = another dose, or the depositor's remark. The list is not random: actives were taken first. Their share in the collection is about 1.5%. Unless noted, calls follow the shape of the dose curve; as a rule, active = well fitted curve in the direction sought with a large enough effect; inconclusive = small, poorly fitted or top-dose-only effect, or another doubt; inactive = no such curve, though single readings can be large; an effect the other way counts as inactive or inconclusive. Potency is read from the fitted curve at half-maximal effect.

SMILES	NPSR antagonist	HTT cytoprotect	Lamin A splicing	Epigenetic derep	HttQ103 aggreg
CCCC(=O)NCc1nc2cccnc2n1Cc1ccc(F)cc1	.	.	8%[46 µM]	4%	.
O=C(CN1CCOCC1)Nc1cccc(Br)c1	-5%[46.1 µM]	10%	-1%	-1%	3.2µM*
O=C(c1ccc(Cl)c([N+](=O)[O-])c1)N1CCN(c2ccccn2)CC1	-7%	14%[0.074 µM]	2%	1%	-17%
O=C(Nc1nc(-c2cccs2)c(C(=O)C(F)(F)F)s1)c1ccco1	10µM*	6%	?	2%	-6%
O=C(COc1ccc(/C=N/NC(=O)c2cc3ccccc3o2)cc1Cl)Nc1ccccc1	4µM*	-11%[10 µM]	-2%	-1%	-9%
Cc1ccc(-n2nc3c([n+]2[O-])CCc2c-3no[n+]2[O-])cc1	-14%[46.1 µM]	?	?	-5%	13µM*
CC(C)(C)c1ccccc1NC(=O)CSc1nc(-c2cccs2)cc(C(F)(F)F)n1	.	.	.	9%	.
CCOC(=O)c1c(-c2ccc(C)c(C)c2)csc1NC(=O)C1CC=CCC1C(=O)O (configuration not stated)	10µM*	-1%	9%	-3%	-7%
COc1cccc(-c2nnc(NC(=O)c3ccc(S(=O)(=O)N4CCOCC4)cc3)o2)c1	-16%[46.1 µM]	-56%	?	0%	10µM*
FC(F)(F)c1nnc2c(Sc3ccccn3)nc3ccccc3n12	-25%[46.1 µM]	11µM*	?	5%	.
COC(C(=O)C(O)C(C)O)C1Cc2cc3cc(OC4CC(OC5CC(O)C(O)C(C)O5)C(O)C(C)O4)c(C)c(O)c3c(O)c2C(=O)C1OC1CC(OC2CC(OC3CC(C)(O)C(O)C(C)O3)C(O)C(C)O2)C(O)C(C)O1 (configuration not stated)	.	-47%	.	.	0.22µM*
CCOc1cc(C2C(C(=O)OC)=C(C)NC3=C2C(=O)c2ccccc23)c(Br)cc1O (configuration not stated)	.	.	?	0%	.
Cc1ccc(S(=O)(=O)c2cn(Cc3ccccc3Cl)c3ccc(F)cc3c2=O)cc1	.	.	.	8%	.
COc1ccc(-c2nc(CS(=O)CC(=O)NCc3ccc(F)cc3)c(C)o2)cc1OC (configuration not stated)	.	.	.	0%	.
O=C(c1csnn1)N1CCC2(CCCN(Cc3cc(C(F)(F)F)cc(C(F)(F)F)c3)C2)CC1	.	-1%	.	.	.
O=S1(=O)Nc2c(ccc3cccnc23)-c2ccccc21	3.2µM*	-19%[0.074 µM]	?	?	?
COC(=O)C1=C(C)NC(C)=C(C(=O)OCCN(C)Cc2ccccc2)[C@@H]1c1cccc([N+](=O)[O-])c1	.	-17%[1.9 µM]	.	.	.
C/C(=N/Nc1nc(-c2ccccc2)cc(-c2ccccc2)n1)c1ccc(N)cc1	-21%[46.1 µM]	-24%[10 µM]	?	0%	15%
CCC(=O)Nc1nc(-c2ccccc2)ns1	20%[46.1 µM]	0%[10 µM]	-15%	0%	?
Cc1ccccc1NC(=O)/C=C/c1ccc([N+](=O)[O-])s1	-7%[46.1 µM]	.	?	3.5µM*	?
COc1ccc(N2CCN(S(=O)(=O)c3ccc(OC)c(-c4noc(C)n4)c3)CC2)cc1	.	.	.	5µM*	.
COc1ccc(CCCO[C@@H](Cn2ccnc2)c2ccc(OC)cc2)cc1	.	-11%	.	0%	.
O=C(NCc1cccnc1)/C(=C/c1ccc(-c2ccc(Cl)cc2)o1)S(=O)(=O)c1ccccc1	10µM*	-97%	?	1%	?
COc1ccc(C(=O)NCc2ccc3c(c2)CCN3C(=O)c2ccncc2)cc1	.	.	?	-1%	.
N#CC(C#N)=c1ccc2c(c1)NC1(CCCCC1)N=2	10µM*	?	?	6%	?
SMILES	NPSR antagonist	HTT cytoprotect	Lamin A splicing	Epigenetic derep	HttQ103 aggreg
C[C@@H]1Cc2c(O)c(O)cc(O)c2C(=O)O1	16%	-34%[10 µM]	.	-1%	-34%[9.22 µM]
COc1cc(-c2ccno2)ccc1S(=O)(=O)N1CCN(c2ccc(F)cc2)CC1	.	.	23%[46 µM]	-1%	.
CC[n+]1c(C=C2C=C(C)OC(C)=C2)sc2ccccc21	-40%	-97%	.	7.9µM*	4µM*
CN(C)C=Nc1ncc2c([nH]c3ccccc32)c1C#N	-16%[46.1 µM]	-21%	?	0%	6.3µM*
CCSc1nnc(NC(=O)C(C)(C(F)(F)F)C(F)(F)F)s1	-8%[46.1 µM]	-44%	-16%	-1%	25µM*
CC(C)NC[C@@H](O)COc1ccccc1-n1cccc1	.	-11%	.	-2%	.
COc1ccccc1NC1=C(N2CCCCC2)C(=O)c2ccccc2C1=O	10%[46.1 µM]	-49%[10 µM]	?	1%	13µM*
O=C(O)/C=C/c1ccc2noc(-c3ccccc3)c2c1	-29%	-24%	?	0%	4µM*
Cn1nc(-c2ccccc2)cc1NS(=O)(=O)c1ccc(C#N)cc1	3%	-3%[10 µM]	.	2%	-16%[9.22 µM]
N/C(=N\OC(=O)C(c1ccccc1)c1ccccc1)c1cccnc1	-26%[46.1 µM]	12%	1%[0.0737 µM]	0%	0.71µM*
O=C(O)c1cccc(NC(=S)NC(NC(=O)c2cccc([N+](=O)[O-])c2)C(Cl)(Cl)Cl)c1 (configuration not stated)	-4%	1%[10 µM]	.	3%	15%[9.22 µM]
CN(C)c1ccc(-c2nc(NC3CCNCC3)c3ccccc3n2)cc1	.	-96%	?	2.8µM*	.
O=C1c2cccc([N+](=O)[O-])c2C(=O)N1CCO	5%	-20%	.	2%	1%
COc1ccc(-c2nc3ccccc3s2)cc1NC(=O)c1cccc(F)c1	.	.	0%[46 µM]	1%	.
Cc1ccc(C(=O)Cn2c3c(sc2=N)CCCC3)cc1	.	-186%	.	1%	.
C=CCc1cccc(/C=N/NC(=O)CNc2ccccc2OC)c1O	-35%	-120%	.	8%	20µM*
CC1CN(S(=O)(=O)c2ccc(C(=O)Nc3nnc(-c4ccc5c(c4)CCCC5)o3)cc2)CC(C)O1 (configuration not stated)	-1%[46.1 µM]	-107%	?	7%	3.5µM*
Cc1nn(-c2ccccc2)c(Cl)c1C(=O)NCC(=O)O	-4%[46.1 µM]	-5%[10 µM]	-11%	2%	-6%
CCCn1c(NC(=O)c2cccc(C)c2C)nc2ccccc21	-12%[46.1 µM]	-57%	-19%	1%	6.3µM*
Cc1cccc(N2CCN(C(=O)CSCc3c(C)noc3C)CC2)c1C	-20%[46.1 µM]	-14%[10 µM]	5%	-1%	7.1µM*
O=C(O)/C=C/C(=O)c1ccc2c(c1)NC(=O)CO2	14%	0.2µM*	.	0%	-4%
Cc1sc(NC(=O)CSC2=NCCS2)nc1-c1ccccc1	-14%[46.1 µM]	-7%	-18%	0%	0%[1.84 µM]
